Laboratory results from PubChem BioAssay (NCI).
Compounds without any hit were thinned out: in the full panel of roughly 79,000, 15% have a hit. Cut-off read from the data, not from the text of the source: active = growth inhibition above about 70%; inactive = the rest.

What was measured:
[1] = NCI Yeast Anticancer Drug Screen. Data for the rad50 strain (AID 155);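 note: 0% = growth of vehicle-only cultures of the same strain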; conditions: S. cerevisiae rad50 strain growth inhibition; at 50.0 µM; stronger effect = higher value
Outline: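 Readout: growth inhibition relative to vehicle-treated cultures. Compound exposure was carried out in a genetically defined yeast strain deficient in DNA damage repair.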

[2] = NCI Yeast Anticancer Drug Screen. Data for the mec2-1 strain (AID 157); conditions: S. cerevisiae mec2-1 strain, at 50.0 µM, stronger effect = higher value
Outline: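 Test agents were screened against the mec2-1 yeast strain, with defined DNA repair or cell cycle alteration. Growth was scored as inhibition against vehicle-only controls.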

[3] = NCI Yeast Anticancer Drug Screen. Data for the sgs1 mgt1 strain (AID 161);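 note: 0% = growth of cultures given vehicle only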; conditions: S. cerevisiae sgs1 mgt1 strain, at 50.0 µM, stronger effect = higher value
Outline: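 Read-out: growth inhibition vs vehicle controls. Cells: mutant yeast strain deficient in DNA damage repair.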

[4] = NCI Yeast Anticancer Drug Screen. Data for the cln2 rad14 strain (AID 165);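 note: 0% = growth equal to vehicle treated cultures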; conditions: S. cerevisiae cln2 rad14 strain, at 50.0 µM, stronger effect = higher value
Outline: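 Growth of compound-exposed yeast (cln2 rad14 genotype) measured and expressed as inhibition relative to vehicle.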

[5] = NCI Yeast Anticancer Drug Screen. Data for the bub3 strain (AID 167); conditions: S. cerevisiae bub3 mutant strain, at 50.0 µM, stronger effect = higher value
Outline: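 Readout: yeast growth inhibition, expressed relative to vehicle-only wells. The test organism is a mutant strain from a panel with lesions in DNA repair or checkpoint genes.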

[6] = NCI Yeast Anticancer Drug Screen. Data for the mlh1 rad18 strain (AID 175); conditions: S. cerevisiae mlh1 rad18 strain growth inhibition; at 50.0 µM; stronger effect = higher value
Outline: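 In this whole-cell yeast screen, a strain with altered DNA damage repair is challenged with compound, and its growth is measured against matched vehicle-treated controls.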

Measured: growth inhibition

O=C(O)c1cc(C2CCCC2)nc2ccccc12
inactive: [1] 4.6% | [2] 17% | [3] -5.25% | [4] -6% | [5] -13.2% | [6] 6.85%

S=c1[nH]ncn2nc3ccccc3c12
inactive: [1] 0.15% | [2] 2.5% | [3] -2.25% | [4] -45.5% | [5] -3.85% | [6] 1.7%

COc1cc(C=O)cc([N+](=O)[O-])c1O
inactive: [1] -2.2% | [2] -9.75% | [3] -2.2% | [4] 1.05% | [5] -0.45% | [6] -6.1%

C/C=C/C=C/CC
inactive: [1] 8.75% | [2] -12.3% | [3] -5.4% | [4] 16.2% | [5] 16.9% | [6] -22.6%

Oc1cccc(C(c2ccccc2)c2ccccc2)c1
inactive: [1] -0.6% | [2] 0.3% | [3] -5.5% | [4] -11.1% | [5] -3.6% | [6] -3.95%

CCOC(=O)Nc1ccc([N+](=O)[O-])cc1[N+](=O)[O-]
inactive: [1] 15.9% | [2] -0.45% | [3] 16.2% | [4] 14.8% | [5] 8.6% | [6] 13.2%

CN1C(=O)CNS1(=O)=O
inactive: [1] -1.45% | [2] 9.6% | [3] -4.35% | [4] -11.1% | [5] 4.6% | [6] 7.3%

CN1C(=O)/C(=C2\SC(=O)N(CN3CCCCC3)C2=O)c2cc(Br)ccc21
inactive: [1] -10.6% | [2] -1.2% | [3] -11.2% | [4] 10.2% | [5] -2.45% | [6] 18.1%

O=S(=O)(O)c1ccc2cc(O)ccc2c1
inactive: [1] 35.7% | [2] 14.6% | [3] 13.8% | [4] 14.5% | [5] 20.8% | [6] 28.4%

Nc1ccc(C(=O)NN2C(=O)C(Cl)C2c2ccc(O)cc2)cc1 (stereo not given)
inactive: [1] -1.75% | [2] -1.45% | [3] -17.2% | [4] -3.05% | [5] 4.8% | [6] -25.6%

Cc1ccc(N2C(=O)CNC2=O)cc1
inactive: [1] -10.3% | [2] -5% | [3] -7.8% | [4] -27.2% | [5] 1.2% | [6] -6.45%

CCN(C)c1nc(N(C)CC)c2nc(N(C)CC)nc(N(C)CC)c2n1
inactive: [1] 1.95% | [2] -3.4% | [3] 17.8% | [4] 4.5% | [5] -14.5% | [6] -65.1%

Cc1ccc(S(=O)(=O)C(c2ccccc2)C(Br)C(=O)c2ccccc2)cc1 (stereo not given)
inactive: [1] -0.25% | [2] 0.35% | [3] 18.2% | [4] 7.3% | [5] 1.55% | [6] -8.4%

O=C(OCCOCBr)c1ccccc1
inactive: [1] -9.75% | [2] -32.5% | [3] 19.9% | [4] 18% | [5] 31.1% | [6] -14.3%

CCOP(=O)(OCC)C(NC(=O)C(C(F)(F)F)C(F)(F)F)c1ccccc1 (stereo not given)
inactive: [1] 7.85% | [2] 16.2% | [3] 0.05% | [4] 24.4% | [5] 34.1% | [6] -14.1%

CC(=O)OC1COC(NC(=O)N(CCCl)N=O)C(OC(C)=O)C1OC(C)=O (stereo not given)
inactive: [1] 6.25% | [2] 7.55% | [3] -25.8% | [4] -11.2% | [5] -31.2% | [6] 48.8%

NNC(=O)CC(=O)N(C(=O)/C=C/c1ccccc1)c1ccc(Cl)cc1
inactive: [1] -11.9% | [2] -16.9% | [3] 15.1% | [4] 24% | [5] -14.5% | [6] 19.4%

O=C(NCc1ccccc1)NC(c1ccccc1)(c1ccccc1)c1ccccc1
inactive: [1] 28.9% | [2] 14.2% | [3] 34.6% | [4] 11.8% | [5] -4.25% | [6] 30.9%

Cc1ccc(N(C(=O)CC(=O)NN)C(=O)c2ccccc2Cl)cc1
inactive: [1] -12.4% | [2] -13.6% | [3] -8.25% | [4] 27% | [5] 4% | [6] -5.9%

CCOC(=O)c1n[nH]c(=S)[nH]c1=O
inactive: [1] -7.95% | [2] -1.8% | [3] -3.05% | [4] -16.9% | [5] 11.7% | [6] -14.9%

CN(C)c1ccc(Cc2ccc(N(C)C)cc2[N+](=O)[O-])c([N+](=O)[O-])c1
inactive: [1] -4.35% | [2] 11.2% | [3] 19.9% | [4] 6.1% | [5] 15.3% | [6] -1.35%

O=[N+]([O-])c1cccc2c1ccc1nonc12
inactive: [1] 17.2% | [2] -5.15% | [3] 2.55% | [4] -52.1% | [5] -15.8% | [6] 20.5%

ClC1=C(Cl)C2(Cl)CC1(Cl)C1CCCCC12 (stereo not given)
inactive: [1] 18.9% | [2] -10.4% | [3] 21.4% | [4] -17.4% | [5] 16.6% | [6] -10.6%

CN(C)c1ccc(Cc2ccc(N(C)C)c3cccnc23)c2ncccc12
inactive: [1] -5.45% | [2] -9.65% | [3] 13.7% | [4] -13.4% | [5] 12.3% | [6] 1.4%

COC(=O)NC1C(C)OC(OC2C/C=C(/C)C3C=CC4C(OC5CC(OC6CCC(OC7CC(O)C(OC8CCC(O)C(C)O8)C(C)O7)C(C)O6)C(OC(C)=O)C(C)O5)C(C)CC(C)C4C3(C)/C(O)=C3/C(=O)OC4(CC(C=O)=CC(O)C4/C=C\2C)C3=O)CC1(C)[N+](=O)[O-] (stereo not given)
inactive: [1] 21.1% | [2] 20.9% | [3] 22.2% | [4] 25.6% | [5] 22.9% | [6] -38%

O=C(NC(=O)c1cn(CCN(CCO)C(=O)NCCCCCCNC(=O)N(CCO)CCn2cc(C(=O)NC(=O)OCc3ccccc3)c(=O)[nH]c2=O)c(=O)[nH]c1=O)OCc1ccccc1
inactive: [1] -2.5% | [2] 7.05% | [3] -18.9% | [4] -23.9% | [5] 0.9% | [6] -17.9%

CC(=O)NC1CCCCC1C1CCC([N+](=O)[O-])CC1 (stereo not given)
inactive: [1] 12.6% | [2] -1.75% | [3] -12.5% | [4] 12.7% | [5] 6.9% | [6] 6.05%

COc1cc(/C=C/C(=O)OC2C(O)C3CC(OC(=O)c4cc(OC)c(OC)c(OC)c4)CC2N3C)cc(OC)c1OC (stereo not given)
inactive: [1] 0.55% | [2] -21.6% | [3] 7.6% | [4] 6.15% | [5] -7.95% | [6] -4.95%

COc1ccc(/C=C/C(=O)O)cc1OC
inactive: [1] -1.65% | [2] -12% | [3] 11.7% | [4] -1% | [5] 12.3% | [6] -0.65%

CCN(CC)C(=O)c1cc2c(cc1[N+](=O)[O-])OCO2
inactive: [1] -0.6% | [2] -15.4% | [3] 3.65% | [4] -45.8% | [5] 1.25% | [6] -18.4%

CC1(C)OC(=O)C(=Cc2ccc(C#N)cc2)C(=O)O1
inactive: [1] 19% | [2] 9.6% | [3] 15.4% | [4] 11.8% | [5] 28.6% | [6] 22.8%

CCC/C(=N/NC(N)=O)c1ccco1
inactive: [1] -2.85% | [2] -1.55% | [3] -8.15% | [4] -2.25% | [5] -1.7% | [6] -0.3%

CCOC(=O)CCC(NC(=O)N1CCN(c2c(C)nc(C)[nH]c2=O)CC1)C(=O)OCC (stereo not given)
inactive: [1] 11.6% | [2] -0.1% | [3] 10.6% | [4] -4.7% | [5] 12.7% | [6] 18.6%

CCOc1ccc(CC(=O)Nc2cc([N+](=O)[O-])ccc2NCCN(CC)CC)cc1
inactive: [1] -18.2% | [2] -10.4% | [3] -8.6% | [4] -53.8% | [5] 0.2% | [6] -3.85%

S=C(Nc1ccccc1)Nc1ccccc1S
inactive: [1] -15.4% | [2] -19.8% | [3] 6.75% | [4] -20.4% | [5] 14.7% | [6] -18.9%

CC(C)CC(O)CC(C)C
inactive: [1] 1.25% | [2] -25.1% | [3] -0.75% | [4] 28.4% | [5] -15.3% | [6] 19.8%

Brc1cccc(C2ON=C(c3ccccc3)N2C23CC4CC(CC(C4)C2)C3)c1 (stereo not given)
inactive: [1] 2.2% | [2] -7.45% | [3] -1.75% | [4] -14.7% | [5] -7.55% | [6] -7.7%

CC(=O)OCC1OC(n2cc([N+](=O)[O-])c(=O)[nH]c2=O)C(OC(C)=O)C(OC(C)=O)C1OC(C)=O (stereo not given)
inactive: [1] -12.8% | [2] 9.9% | [3] -8.65% | [4] -20% | [5] 12.8% | [6] -35.1%

OC1c2ccccc2-c2ccc(Cl)cc21 (stereo not given)
inactive: [1] 23.8% | [2] 14.2% | [3] -7.15% | [4] -32.2% | [5] 4.15% | [6] 14.9%

C[N+](C)(C)CBr
inactive: [1] 36.8% | [2] -11% | [3] -21.5% | [4] -40.6% | [5] 4.75% | [6] -37.2%
